Rows were chosen to be rich in hits. Some 19% of all compounds tested hit in one or more screens of this group.
TDP1 cell CPT = DT40-hTDP1 cell growth loss with CPT; chicken DT40 Tdp1-/-;hTDP1 cells + 20 nM CPT, ATP luminescence, 48 h; Potency, µM (highest dose often 46.2 µM), actives largely listed as inhibitors; 12% of 420,000 active; AID 686979; further: nearly all actives have a fitted effect of over 55% in size
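Chicken DT40 Tdp1-/- cells complemented with human TDP1, 400 cells/well, exposed to compounds plus 20 nM camptothecin for at least 48 h at 37 C; viability read as ATP content by CellTiter-Glo luminescence.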
HT1080-NT tox = kills 2HG-producing HT-1080-NT fibrosarcoma cells | HT-1080-NT fibrosarcoma viability, CellTiter-Glo ATP luminescence, 48 h | Potency, µM (top dose mostly 46.1 µM), usual class: cytotoxic | 1.6% of 360,000 active;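 further: NT is the 2HG producing partner of a matched IDH1 knockdown line; nearly all actives have a fitted effect of over 55% in size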
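Fibrosarcoma NT cells, 750 per well in 5% FBS RPMI, were exposed to compound for 48 hours. Viability: CellTiter-Glo luminescence.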
IL-1B inflam inh = inflammasome signaling inhibition, IL-1 beta readout | THP-1 LPS/ATP IL-1B secretion, AlphaLISA, 16 h; stronger effect = lower value | activity change, % at 57.5 µM | 4.7% of 360,000 active; in the data active means activity change below about -50%; inconclusive means mostly about -30% to -49%
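Secreted IL-1B measured by AlphaLISA bead assay after 16 h compound exposure of THP-1 cells; compounds (final up to 57.5 uM) added 1 h before LPS (250 ng/mL) and ATP (1.25 mM) stimulation; lower signal means less secretion.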
HT1080 IDH1KD tx = kills HT-1080 cells with IDH1 knockdown; HT-1080 IDH1 knockdown viability, ATP luminescence, 48 h; Potency, µM (doses to about 46.1 µM), hits mostly cytotoxic; 2% of 360,000 active; AID 686971
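HT-1080-IDH1KD cells (IDH1 knocked down), 750/well in RPMI with 5% FBS, treated with compound 48 h at 37 degrees C. Viability by CellTiter-Glo luminescence, normalised to DMSO and no-cell wells; concentration-response curves classed.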
TDP1 cell noCPT = qHTS for Inhibitors of human tyrosyl-DNA phosphodiesterase 1 (TDP1): qHTS in cells in absence of CPT | DT40 Tdp1-/- hTDP1 cells, no CPT, ATP luminescence, 48 h | Potency, µM (titrated, usually from 46.2 µM), hits mostly inhibitors | 15% of 420,000 active | AID 686978, 2013; further: nearly all actives have a fitted effect of over 55% in size
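Camptothecin absent (DMSO only). Human TDP1-complemented DT40 knockout cells, 400 cells/well, 37 °C for minimum 48 hr; ATP measured via CellTiter-Glo, 30 min dark incubation, luminescence.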
ELG1 DNA repair = blocks ELG1-dependent DNA repair in HEK293T cells; 2.3% of 330,000 active; Potency, µM (top dose mostly 46.1 µM), hits mostly inhibitors; HEK293T ELG1-luciferase reporter, luminescence, 16 h; DNA damage induced by 5-fluorouridine; further: nearly all actives have a fitted effect of over 55% in size
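5-Fluorouridine DNA damage + compound/DMSO, 2,000 cells/well, 16 h, 37 °C/5% CO2. ONE-Glo, 30 min RT, luminescence. Readout = decrease in reporter signal.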
Hits are given with their value; 0 = inactive; ? = inconclusive; - = no result shown. Unless noted, the call rests on the fitted dose curve; in most records, active means well fitted curve in the direction sought with a large enough effect; inconclusive means small, poorly fitted or top-dose-only effect, or another doubt; inactive means no such curve, though single readings can be large; an effect the other way counts as inactive or inconclusive.

SMILES | TDP1 cell CPT | HT1080-NT tox | IL-1B inflam inh | HT1080 IDH1KD tx | TDP1 cell noCPT | ELG1 DNA repair
CSc1cccc(NC(=O)c2ccc(CN3CCc4ccccc4C3)cc2)c1 | ? | 0 | -88 | ? | 0 | 0
Cn1nc(C(F)(F)F)c2cc(NC(=O)OCc3ccc(F)cc3)sc21 | 0 | 0 | -86.5 | ? | 0 | 0
O=C(N/N=C/c1ccc(OCc2ccccc2)cc1)c1ccncc1 | 0 | 0 | 0 | 0 | 0 | ?
COc1ccc([N+](=O)[O-])cc1N(CC(=O)NCCCOC(C)C)S(C)(=O)=O | 0 | 0 | 0 | 0 | 0 | 0
O=C(N/N=C/c1ccc[nH]1)c1cc(-c2ccc(Cl)cc2)nc2ccccc12 | ? | ? | 0 | ? | 9.2µM | ?
CC(C)CC1NC(=S)N(C2CCCCC2)C1=O (stereo unspecified) | 8.2µM | 0 | 0 | 0 | 15µM | 0
COc1ccc(C(CNC(=O)C(=O)Nc2ccc3c(c2)OCCO3)N2CCN(C)CC2)cc1 (stereo unspecified) | 0 | 0 | 0 | 0 | 0 | 0
Cc1ccc(-n2c(SCC(N)=O)nc3c([nH]c4ccccc43)c2=O)cc1 | 15µM | 0 | 0 | 0 | 26µM | 0
CCOC(=O)c1ccc(Nc2nc(C(=O)OCC)nc3ccccc23)cc1 | 5.8µM | 0 | 0 | ? | 2.59µM | ?
COc1ccc(OC(=O)c2nc(SCc3ccccc3F)ncc2Cl)cc1 | 0 | - | - | - | 0 | -
Cc1ccc(CSc2ncc(Cl)c(C(=O)NCc3ccccc3)n2)cc1 | 0 | - | - | - | ? | -
O=C(NCCc1ccc(Cl)cc1)c1ccc2c(c1)OCCO2 | 0 | 0 | 0 | 0 | ? | ?
CCOc1ccccc1N(CC(=O)Nc1cccnc1)S(=O)(=O)c1ccc(C)cc1 | 18µM | 0 | 0 | 0 | ? | 0
COc1ccc(-c2[nH]c(-c3ccc4c(c3)OCO4)nc2-c2ccccc2)cc1 | ? | ? | -64.0 | ? | ? | ?
O=C(Cn1ccc(=O)[nH]c1=O)Nc1ccc(O)c([N+](=O)[O-])c1 | 0 | 0 | 0 | 0 | 0 | -
C=CCN=C1N[C@@H](c2ccccc2)C(C(=O)OC)=C(C)N1CC | ? | 0 | 0 | 0 | 0 | 0
Cc1ccc(Cl)cc1N1CCN(c2ncnc3onc(-c4ccc(F)cc4)c23)CC1 | 0 | - | - | - | 0 | -
O=C(c1ccc2c(c1)OCO2)N(Cc1cc2cc3c(cc2nc1N1CCOCC1)CCC3)CC1CCCO1 (stereo unspecified) | 0 | - | - | - | 0 | -
CCN1CCN(c2ncnc3scc(-c4ccc(OC)cc4)c23)CC1 | 0 | 0 | 0 | 0 | 0 | ?
CN(Cc1ccc(Cl)s1)C(=O)CCl | 3.26µM | 20.6µM | -106.5 | 8.2µM | 1.84µM | 0
O=C(NCc1ccccc1)c1ccc2c(c1)sc1nc(-c3ccc(F)cc3)cn12 | 0 | - | - | - | 0 | -
CCCOC(=O)CSC1=C(C#N)C(c2ccc3c(c2)OCO3)CC(=O)N1 (stereo unspecified) | 18µM | ? | 0 | ? | 23µM | ?
CCN(CC)C(=O)Cn1c(=O)n(-c2ccc(Cl)c(Cl)c2)c(=O)c2c(C)c(C(=O)N(CC)CC)sc21 | 0 | - | - | - | 0 | -
Cn1c(=O)c2c(-c3ccccc3)n(-c3ccccc3N)cc2n(C)c1=O | ? | 0 | 0 | 0 | ? | -
c1ccc(-c2nc(NCc3cccnc3)c3ccccc3n2)cc1 | 0 | 0 | ? | ? | 0 | ?
SMILES | TDP1 cell CPT | HT1080-NT tox | IL-1B inflam inh | HT1080 IDH1KD tx | TDP1 cell noCPT | ELG1 DNA repair
CC(O)(c1ccccc1)c1nc(-c2cc3ccccc3o2)cs1 (stereo unspecified) | 23.1µM | ? | 0 | ? | 13µM | -
CC(NC(=O)CCCC1=NS(=O)(=O)c2ccccc2N1)c1ccccc1 (stereo unspecified) | 0 | - | - | - | ? | -
CSCSC1=C(C#N)C(c2ccc(Cl)cc2)C(C(C)=O)=C(C)N1 (stereo unspecified) | - | - | - | - | - | 0
CCN(C(=O)COC(=O)/C=C/c1nc2ccccc2s1)c1c(N)n(Cc2ccccc2)c(=O)[nH]c1=O | 0 | 0 | -60 | 0 | 0 | -
CCOC(=O)/C=C/C(=O)Nc1nccs1 | 7.3µM | 0 | -86 | 0 | 3.7µM | 0
Cc1ccc2c(C)ccnc2c1 | 10µM | - | - | - | 7.08µM | -
O=C(CCl)NCCN1C(=O)S/C(=C\c2cccnc2)C1=O | ? | ? | -70 | ? | ? | 0
Cc1ccc(S(=O)(=O)NCCN=Cc2ccc(N(C)C)cc2)cc1 | 0 | 0 | 0 | 0 | 0 | 0
COc1cccc(CN(C)S(=O)(=O)c2ccccc2Br)c1 | 0 | 0 | 0 | 0 | 0 | 0
CCN(CC(=O)Nc1c(F)cccc1F)C(=O)c1ccc(OCc2c(C)noc2C)cc1 | 0 | 0 | 0 | 0 | 0 | 0
O=C1COC(c2ccccc2)=CN1Cc1ccccc1 | 0 | 0 | 0 | 0 | 0 | 0
COC(=O)[C@]12CCCCC=C1N(CCc1ccc(OC)c(OC)c1)C(=O)[C@H](CC(=O)N1CCC(c3ccccc3)CC1)C2 | 8.2µM | 0 | 0 | ? | 8.2µM | -
CC(=O)Nc1ccc(S(=O)(=O)Nc2ccc3c(c2)OCCO3)cc1 | ? | 0 | 0 | 0 | 7.3µM | 0
O=c1c2ccccc2nc(SCc2ccccc2)n1Cc1ccco1 | 0 | 0 | 0 | 0 | ? | ?
CCCN1C2CCCC1CC(NC(=O)c1ccccc1Br)C2 (stereo unspecified) | 0 | 0 | 0 | 0 | 0 | 0
COc1ccc(/C=C2\N=C(SC)SC2=O)cc1OC | 0 | 0 | 0 | 0 | 0 | 0
Cn1c(=O)c2sccc2n2c(CCC(=O)NCc3ccccc3)nnc12 | 0 | - | - | - | 0 | -
CC(C)COc1cccc(C(=O)Nc2cc(S(=O)(=O)N3CCOCC3)ccc2N2CCCC2)c1 | ? | 0 | - | 0 | 21µM | -
Cn1c(OCC2CCCO2)nc2cc(-c3ccccc3)sc2c1=O (stereo unspecified) | 23µM | 0 | 0 | 0 | ? | -
Cn1c(=O)c2c(nc(CN3CCN(C(c4ccccc4)c4ccccc4)CC3)n2CC(N)=O)n(C)c1=O | 0 | 0 | 0 | 0 | 0 | 0
Cc1cccc(S(=O)(=O)c2c(N)n(Cc3ccco3)c3nc4ccccc4nc23)c1 | ? | 0 | 0 | ? | ? | ?
Cc1ccc(NC(=O)C2CCN(S(=O)(=O)c3ccc4c(c3)CCCC(=O)N4)CC2)c(Br)c1 | ? | 0 | 0 | 0 | ? | 0
COc1ccccc1Oc1cc(C#N)c(C#N)cc1-n1nnc2ccccc21 | 23µM | ? | ? | ? | 18µM | ?
CCCN1CCN(c2nnc(-n3cccc3C(=O)Nc3ccccc3C(F)(F)F)s2)CC1 | 20.6µM | - | - | - | 20.6µM | -

Screening results (PubChem BioAssay)
